# Screening results deposited in PubChem BioAssay by National Center for Advancing Translational Sciences (NCATS).
# FMDV antiviral = blocks foot and mouth disease virus. AID 1159524. Potency, µM (top dose mostly 57.9 µM), usual class: inhibitors. FMDV antiviral cell-based qHTS. hit rate 1.2% among 410,000; calls by dose curve; tested in HEK293T cells; further: read-out not given here; nearly all actives have a fitted effect of over 45% in size
# Vaccinia mCherry = vaccinia inhibition (mCherry reporter); Potency, µM (series often up to 36.5 µM), actives largely listed as inhibitors; hit rate 0.63% among 310,000; Vaccinia virus mCherry reporter infection, fluorescence; calls by dose curve; tested in A549 cells; further: nearly all actives have a fitted effect of over 35% in size
# HCMV inh = inhibitors of human cytomegalovirus | AID 1259415 | hit rate 4.5% among 410,000 | HFF cells, HCMV-luciferase reporter, 72 h; stronger effect = lower value | activity change, negative = inhibition, % at 57.5 µM; in the data active means activity change below about -60%; inconclusive means no clear call, values can overlap the other calls; inactive means above about -39%
#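 Cell-based, HFFs, 1000 cells/well, 16 h 37C; cpds in DMSO + HCMV-luc, MOI 1 PFU/cell; 72 h 37C; OneGlo luminescence after 5 min RT; norm. to buffer vs Salinomycin 10uM.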
# HCV inh = inhibitors of hepatitis C virus infection; Huh7.5.1 HCVcc-Cre infection, luciferase reporter, 44 h; Potency, µM (series often up to 41.8 µM), actives largely listed as inhibitors; hit rate 3.4% among 340,000; AID 651820; active means well fitted inhibition curve with a large enough effect; inconclusive means small, poorly fitted or top-dose-only effect, or another doubt; inactive means no such curve, though single readings can be large or run the other way
#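 Infectious HCVcc-Cre (~0.5 moi) was added to cells just after compound, with cells seeded 4 h earlier at 1,000 per well. Luciferase activity after 44 h culture reported infection; substrate was incubated 15 min at room temperature before reading.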
# VACV Venus inh = vaccinia inhibition (Venus reporter); hit rate 0.46% among 330,000; Vaccinia virus Venus reporter expression, fluorescence; Potency, µM (top dose mostly 36.5 µM), most hits filed as inhibitors; calls by dose curve; tested in A549 cells; further: nearly all actives have a fitted effect of over 30% in size
# Hits are given with their value; n = inactive; u = inconclusive; x = not tested or not shown; [ ] = remark or other dose. Hits are enriched below; roughly 7.3% of the tested compounds scored in any of these assays.
SMILES,FMDV antiviral,Vaccinia mCherry,HCMV inh,HCV inh,VACV Venus inh
CCOC(=O)c1cnc(SCc2ccccc2)nc1N,x,n,n,u,n
Nc1ccc(Cc2ccc([N+](=O)[O-])cc2)cc1,n,n,-64,n,n
COc1cc(OC)c(OC)cc1CN(C)C(c1ccccc1)c1nnnn1-c1ccccc1C (stereo unspecified),n,x,n,12.6µM,n
COc1ccccc1C(c1nnnn1Cc1ccccc1)N1CCN(c2nc3ccccc3s2)CC1 (stereo unspecified),n,x,n,13µM,n
CCCCc1nc(NCCNC(=O)c2ccco2)c(C#N)c2c1CSC(C)(C)C2,u,x,n,11.2µM,x
CCOC(=O)c1c(NC(=O)c2ccccc2Cl)sc2c1CCc1ccccc1-2,u,n,u,7.94µM,n
COc1cccc(NC(=O)c2ccc3c(c2)CCN3S(C)(=O)=O)c1,n,n,n,u,n
Cc1ccccc1C(=O)N=c1ccn(-c2nc3ccccc3nc2NS(=O)(=O)c2ccc(F)cc2)cc1,n,x,-60.6,n,x
O=C(Nc1ccc(C(=O)N2CCN(c3cccc(Cl)c3)CC2)cc1)c1nsc2ccccc12,n,n,n,x,n
O=c1[nH]c(CN2CCN(c3ccc(O)cc3)CC2)nc2scc(-c3ccc(Cl)cc3)c12,n,x,u,6.3µM,x
CCOc1cc(CNCC(C)C)cc(Cl)c1OCc1ccccc1,n,u,u,u,u
CC(=O)c1c(C)[nH]c(-c2ccccc2)nc1=S,n,n[7.34 µM],n,n,n[7.34 µM]
Cc1ccc(S(=O)(=O)N(C)C)cc1NC(=S)NC(=O)C12CC3CC(CC(C3)C1)C2,u,n,-63.1,15.8µM,n
Cc1ccc(CN2C(=O)N(c3ccc(F)cc3)C(=O)C2CC(=O)Nc2ccc(Cl)cc2)cc1 (stereo unspecified),u,n,n,x,n
COC(=O)C1=C(c2ccc(-c3ccccc3)c(F)c2)C[C@@H]2CC[C@H]1N2C(=O)N1CCCCC1,u,u,-75.1,u,u
CCOc1cc(/C=N/O)cc(Cl)c1OC,n,x,n,11.2µM,n
Cc1cc2nc3ccc(=[N+](C)C)cc-3sc2cc1N,n,x,x,3.16µM,x
Cc1cccc(C(=O)NC(=O)Nc2ccc(-n3nc(C(F)(F)F)cc3C(F)(F)F)cc2)c1,n,n,n,x,n
Cc1ccc(-c2cc(C(=O)NCCCN3CCCC3)c3ccccc3n2)cc1C,n,n,n,22µM,n
COc1cc(/C=C/C(=O)OCC(=O)c2ccc(OC(F)F)cc2)ccc1O,31.6µM,n,n,10µM,n
Cc1cccc(N/C(N)=N/c2nc(C(F)(F)F)cc(=O)[nH]2)c1C,n,n,-104,n,n
COc1ccc2nc(N=Nc3ccc(N(C)C)cc3)sc2c1,13µM,n,n,n,n
ClCCN(CCCl)c1ccc(C=Nc2ccc(/C=C/c3ccncc3)cc2)cc1,x,n,x,x,n
CO/N=C/C(C#N)=C/c1ccc(OC)c(OC)c1,n,n,n,u,n
CN(C)S(=O)(=O)c1cccc(NC(=O)c2cc(-c3cccs3)nn2-c2cccc(Cl)c2)c1,n,n,-106,u,n
SMILES,FMDV antiviral,Vaccinia mCherry,HCMV inh,HCV inh,VACV Venus inh
Nc1nc(CN2CCN(c3ccccc3)CC2)nc(N2CCCc3ccccc32)n1,n,x,n,n,x
CC1CN=C(c2ccc(Cl)cc2)c2c3ccc(C(F)(F)F)cc3[n+]([O-])n21 (stereo unspecified),x,x,n,x,x
Cc1c(Cl)ccc2c(C(=O)NCCN3CCCCC3)cc(-c3ccccn3)nc12,n,n,n,5.6µM,n
CCc1nc2c(OCc3ccc(F)cc3)cccn2c1N(C)C(=O)c1ccco1,n,n,n,x,n
COc1ccccc1OCC(=O)N/N=C/C=C/c1ccc([N+](=O)[O-])o1,n,u,n,u,u
O=C(Cn1c2ccccc2c(=O)c2ccccc21)N/N=C/c1ccc(N2CCCC2)c([N+](=O)[O-])c1,n,n,u,u,n
CCc1ccccc1N(c1nc(-c2ccc(OC)c(OC)c2)no1)c1nc(-c2ccc(OC)c(OC)c2)no1,n,n,n,x,n
COc1ccc(OC)c(S(=O)(=O)N2CCN(c3ccc(F)cc3)CC2)c1,n,x,n,n,x
Cc1ccccc1-c1nc(CN2CCC(C(=O)NCc3ccccc3Cl)CC2)c(C)o1,n,n,n,x,n
CN(C)S(=O)(=O)c1cccc(COc2ccccc2C(=O)Nc2ccccc2)c1,n,n,n,u,n
COc1cccc(/C=C/C(=O)Nc2ccc(N3CCOCC3)cc2)c1OC,n,n,n,n,n
COc1ccccc1-c1cc(C(=O)N/N=C/c2ccc(C)o2)c2ccccc2n1,n,n,n,n,n
CCOc1cc(/C=N/O)cc(Br)c1OCC,n,x,n,u,x
COC(=O)c1[nH]c2ccccc2c1NC(=O)CN1CCCCCC1,n,n,n,u,n
CCOc1ccc(OCC)c(NC(=O)CN(C)S(=O)(=O)c2ccc3nc(C)sc3c2)c1,32µM,u,u,u,n
COCC1CCCN(Cc2cn(Cc3ccccc3)nc2-c2cc3ccccc3o2)C1 (stereo unspecified),n,n,-78,u,n
CC(C)c1ccc(NC(=O)c2csnn2)cc1,n,x,n,14µM,x
Cc1c(C(=O)Nc2ccc3c(c2)OCCO3)sc2ncnc(N3CCCCC3C)c12 (stereo unspecified),u,x,u,11.2µM,x
Cc1ccc2nc(Cl)c3cc(C(=O)NC4CCCCC4)sc3c2c1,n,n,n,x,n
S=C(NN=C1CCCCCC1)Nc1ccc(Cl)cc1,x,n,n,n,n
COc1ccc(N=N/C(=C\O)C(=O)c2cccs2)cc1,n,u,-92.5,n,n
CC(C)C(=O)N1CCC(c2nc(-c3ccc(S(=O)(=O)N4CCCC4)cc3)no2)CC1,n,n,-72.9,u,n
Cc1ccc(-c2cc3cccc[n+]3cc2-c2ccc(C)cc2)cc1,39.8µM,n,-97.6,u,n
CCN(CC)CCOc1ccc2c(c1)C(=NO)c1cc(OCCN(CC)CC)ccc1-2,x,8.9µM,n,10µM,3.5µM
C[C@@H]1CN(Cc2ccc3c(c2)CN(Cc2cccn2-c2ccc(Cl)cn2)CCO3)C[C@H](C)O1,n,n,x,x,n
SMILES,FMDV antiviral,Vaccinia mCherry,HCMV inh,HCV inh,VACV Venus inh
COC(=O)[C@]12CCCCC=C1N(Cc1cccc3ccccc13)C(=O)[C@H](CC(=O)NCCC(C)C)C2,n,n,-61.2,x,n
C[C@]12CC[C@@H]3c4ccc(O)cc4CC[C@H]3[C@@H]1CC[C@@H]2O,n,n,n,n[8.37 µM],n
COc1cc(=O)n2c(c1C(=O)NC(C)c1ccco1)CCN(Cc1cc(C)ccc1C)CC2 (stereo unspecified),n,n,x,x,n
COC(=O)c1ccc(NC(=O)C2CCN(C(=O)c3cc(OC)c(OC)c(OC)c3)CC2)cc1,n,n,-101.1,n,n
FC(F)(F)c1cccc(N2CCN(C(=S)NCC3CCCO3)CC2)c1 (stereo unspecified),u,n,-65,11µM,n
COc1ccc(CNCCC2(Cc3ccccc3)CC(C)N(C)CC2C)cc1OC (stereo unspecified),n,x,n,7.94µM,x
